Assay [1] addresses Cytochrome P450 2C19 (Homo sapiens) (UniProt P33261). Description: NVS_ADME_hCYP2C19: NovaScreen (NVS) CYP450-related Enzyme Activity (ADME) Assay for human CYP2C19 (AID 2283113).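 Also: potency for inhibition seen as loss of fluorescent signal.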 An outline of the steps:
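Chemicals first screened in duplicate at 10 uM against recombinant human enzyme produced in insect cells; confirmed actives then run as concentration series. Fluorogenic substrate turnover read by fluorescence after 1 h, normalised to acetonitrile.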

The target of assay [2] is human CYP1A2, CYP1A2 (gene 1544) (UniProt P05177). Description: NVS_ADME_hCYP1A2: NovaScreen (NVS) CYP450-related Enzyme Activity (ADME) Assay for human CYP1A2 (AID 2283102).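 Also: fluorescence from turnover of a fluorogenic substrate by recombinant insect-cell CYP1A2; potency for inhibition since loss of fluorescence marks reduced CYP1A2 activity.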 The method, boiled down: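 Compounds were tested at 10 uM in duplicate against recombinant CYP1A2 produced in insect cells. Enzyme activity was measured by fluorescence 0.5 h after dosing, with loss of signal versus acetonitrile control. Active compounds were re-tested in concentration series.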

In assay [3] the target is rat CYP2D1, Cyp2d1 (gene 266684) (UniProt P10633). Description: NVS_ADME_rCYP2D1: NovaScreen (NVS) CYP450-related Enzyme Activity (ADME) Assay for rat CYP2D1 (AID 2283122). The method, boiled down:
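Cell-free fluorescence enzyme-activity assay on extracted rat CYP2D1 protein, read 0.75 h after dosing. Primary screen in duplicate at 10 uM; qualifying chemicals then run in concentration-response to 20 uM max, loss-of-signal versus acetonitrile baseline.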

The test system of assay [4] is rat CYP3A1, gene 25642. Kind of assay: NVS_ADME_rCYP3A1: NovaScreen (NVS) CYP450-related Enzyme Activity (ADME) Assay for rat CYP3A1 (AID 2283126). An outline of the steps:
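Cell-free recombinant CYP assay with fluorescent substrate, read 0.5 h after dosing. Screened at 10 uM in duplicate, hits at up to 20 uM in concentration-response; loss of signal versus acetonitrile baseline.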

Assay [5] addresses human AKT serine/threonine Kinase 1 (AKT1), AKT1 (gene 207) (UniProt P31749). Description: NVS_ENZ_hAKT1: NovaScreen (NVS) Enzymatic Assay for human AKT serine/threonine Kinase 1 (AKT1) (AID 2283138). An outline of the steps:
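Recombinant human AKT1 with a specific substrate, product separated by electrophoretic mobility shift, read after 1 h. Compounds at 25 uM in duplicate, then concentration-response up to 50 uM for hits; inhibition relative to DMSO.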

Assay [6] addresses human Acetylcholinesterase (AChE), ACHE (gene 43) (UniProt P22303). Description: NVS_ENZ_hAChE: NovaScreen (NVS) Enzymatic Assay for human Acetylcholinesterase (AChE) (AID 2283129). The method, boiled down: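 Cell-free colorimetric enzyme-activity assay; compounds read 0.33 hour after dosing, loss of signal vs DMSO baseline. Primary screen in duplicate at 25 uM single concentration, with active compounds retested in concentration series.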

The target in assay [7] is human AMP-activated Protein Kinase, alpha 1 (AMPKa1), PRKAA1 (gene 5562) (UniProt Q13131). Description: NVS_ENZ_hAMPKa1: NovaScreen (NVS) Enzymatic Assay for human AMP-activated Protein Kinase, alpha 1 (AMPKa1) (AID 2283130). The method, boiled down: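 Recombinant human AMPKα1 activity was measured cell-free by fluorescent substrate conversion with electrophoretic mobility-shift separation, 1 h after dosing. Duplicate single-point screening was at 25 uM; actives (≥30% inhibition) were retested in concentration-response up to 50 uM.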

In assay [8] the target is human Acid Phosphatase 1 (ACP1), ACP1 (gene 52) (UniProt P24666). Kind of assay: NVS_ENZ_hACP1: NovaScreen (NVS) Enzymatic Assay for human Acid Phosphatase 1 (ACP1) (AID 2283136). The method, boiled down: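 Recombinant enzyme expressed in Sf9 cells, tested cell-free; activity read by fluorescence with electrophoretic mobility shift separation of substrate and product, 1.5 h after dosing. Primary screen in duplicate at 25 uM, actives then run in concentration series; loss of signal versus DMSO.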

The target of assay [9] is rat CYP2A2, Cyp2a2 (gene 24895) (UniProt P15149). Description: NVS_ADME_rCYP2A2: NovaScreen (NVS) CYP450-related Enzyme Activity (ADME) Assay for rat CYP2A2 (AID 2283116). An outline of the steps:
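Cell-free recombinant rat CYP2A2 activity with fluorogenic substrate, fluorescence read 0.2 h after dosing. Chemicals screened at 10 uM in duplicate, hits then run in concentration-response up to 20 uM; signal loss versus acetonitrile baseline.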

In assay [10] the target is rat CYP2C11, Cyp2c11 (gene 29277) (UniProt P08683). Description: NVS_ADME_rCYP2C11: NovaScreen (NVS) CYP450-related Enzyme Activity (ADME) Assay for rat CYP2C11 (AID 2283118). The method, boiled down:
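Cell-free recombinant rat enzyme with fluorescent substrate; readout 0.33 h after dosing, loss of signal versus acetonitrile control. Initial duplicate single-point at 10 uM; actives rerun in concentration series.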

Assay [11] deals with human CYP2C9, CYP2C9 (gene 1559) (UniProt P11712). Description: NVS_ADME_hCYP2C9: NovaScreen (NVS) CYP450-related Enzyme Activity (ADME) Assay for human CYP2C9 (AID 2283108). An outline of the steps:
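Recombinant human CYP2C9 expressed in SF9 cells, fluorogenic substrate, fluorescence read 0.75 h after dosing. Chemicals first run in duplicate at 10 uM, with actives followed in concentration series; loss of signal versus acetonitrile baseline.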

In assay [12] the target is Cytochrome P450 3A4 (Homo sapiens) (UniProt P08684). Description: NVS_ADME_hCYP3A4: NovaScreen (NVS) CYP450-related Enzyme Activity (ADME) Assay for human CYP3A4 (AID 2283110). The method, boiled down:
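Cell-free recombinant enzyme expressed in insect cells; fluorescent substrate turnover read after 0.33 h, acetonitrile as negative control. Primary screen in duplicate at 10 uM, actives then tested in concentration series.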

Assay [13] addresses human CYP2D6, CYP2D6 (gene 1565) (UniProt P10635). Description: NVS_ADME_hCYP2D6: NovaScreen (NVS) CYP450-related Enzyme Activity (ADME) Assay for human CYP2D6 (AID 2283107). The method, boiled down:
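Compounds were first tested in duplicate at 10 uM against recombinant enzyme produced in insect cells, with substrate turnover measured by fluorescence after 1 hour. Decreased signal, referenced to acetonitrile vehicle, was taken as reduced enzyme activity. Active chemicals went on to concentration-response testing.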

In assay [14] the target is human CYP2C8, CYP2C8 (gene 1558) (UniProt P10632). Description: NVS_ADME_hCYP2C8: NovaScreen (NVS) CYP450-related Enzyme Activity (ADME) Assay for human CYP2C8 (AID 2283104; active = hit-call score of the fitted dose curve at least 0.9, where 1 is the maximum; inactive = score below 0.9). The method, boiled down: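 Recombinant human CYP2C8 with fluorogenic substrate, 0.5 h, fluorescence intensity; signal loss fitted versus acetonitrile. Screened in duplicate at 10 uM, then actives run in concentration-response up to 20 uM.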

In assay [15] the target is rat CYP3A2, Cyp3a2 (gene 266682) (UniProt P05183). Kind of assay: NVS_ADME_rCYP3A2: NovaScreen (NVS) CYP450-related Enzyme Activity (ADME) Assay for rat CYP3A2 (AID 2283128). An outline of the steps:
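Cell-free rat CYP3A2 enzyme assay with fluorescent substrate, read 0.5 h after dosing. Primary duplicate screen at 10 uM; actives run in concentration-response up to 20 uM, relative to acetonitrile baseline.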

The target of assay [16] is human Caspase 5 (CASP5), CASP5 (gene 838) (UniProt P51878). Kind of assay: NVS_ENZ_hCASP5: NovaScreen (NVS) Enzymatic Assay for human Caspase 5 (CASP5) (AID 2283137). An outline of the steps: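 Recombinant human caspase 5 expressed in E. coli, fluorogenic substrate, fluorescence read 2 h after dosing. Single-point 25 uM duplicate screen, then concentration-response to maximum 50 uM for actives; DMSO baseline.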

The target of assay [17] is human Caspase 2 (CASP2), CASP2 (gene 835) (UniProt P42575). Kind of assay: NVS_ENZ_hCASP2: NovaScreen (NVS) Enzymatic Assay for human Caspase 2 (CASP2) (AID 2283135). An outline of the steps: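 E. coli-expressed enzyme in a cell-free protease assay, fluorescence read 1 h after dosing. Compounds at 25 uM in duplicate, with concentration-response up to 50 uM for hits; loss of signal against DMSO baseline.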

The target of assay [18] is human CYP4F12, CYP4F12 (gene 66002) (UniProt Q9HCS2). Kind of assay: NVS_ADME_hCYP4F12: NovaScreen (NVS) CYP450-related Enzyme Activity (ADME) Assay for human CYP4F12 (AID 2283111). The method, boiled down: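 Cell-free fluorescence assay of recombinant human CYP4F12 activity on a specific substrate, read 0.5 h after dosing. Primary screen in duplicate at 10 uM, then concentration series for actives; loss of signal fitted against acetonitrile negative control.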

The results in this text go back to PubChem BioAssay (EPA / NIEHS).

“And” between values parts separate entries of the source, which are not always exact repeats. Equal values may be shown once. Inconclusive results are not listed. The source made the active and inactive calls. The calls were made as follows, unless noted: active = hit-call score of the fitted dose curve at least 0.9, where 1 is the maximum; inconclusive = response in the unintended direction; inactive = score below 0.9.

human CYP2C9, CYP2C9 (gene 1559), sequence (P11712 whole entry, looked up): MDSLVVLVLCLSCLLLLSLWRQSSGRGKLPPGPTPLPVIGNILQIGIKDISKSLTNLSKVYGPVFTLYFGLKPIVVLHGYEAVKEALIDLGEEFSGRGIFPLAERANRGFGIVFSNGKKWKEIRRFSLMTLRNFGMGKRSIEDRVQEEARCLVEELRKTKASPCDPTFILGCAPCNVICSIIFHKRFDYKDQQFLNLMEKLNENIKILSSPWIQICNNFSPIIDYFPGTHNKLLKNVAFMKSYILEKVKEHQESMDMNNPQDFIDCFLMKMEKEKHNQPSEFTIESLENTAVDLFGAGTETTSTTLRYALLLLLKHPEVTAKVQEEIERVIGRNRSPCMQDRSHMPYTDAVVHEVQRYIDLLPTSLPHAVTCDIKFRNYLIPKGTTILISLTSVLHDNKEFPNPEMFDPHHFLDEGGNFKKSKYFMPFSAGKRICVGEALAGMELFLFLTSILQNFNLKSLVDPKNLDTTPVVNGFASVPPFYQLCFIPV
Cytochrome P450 3A4 (Homo sapiens), sequence (P08684 whole entry, looked up): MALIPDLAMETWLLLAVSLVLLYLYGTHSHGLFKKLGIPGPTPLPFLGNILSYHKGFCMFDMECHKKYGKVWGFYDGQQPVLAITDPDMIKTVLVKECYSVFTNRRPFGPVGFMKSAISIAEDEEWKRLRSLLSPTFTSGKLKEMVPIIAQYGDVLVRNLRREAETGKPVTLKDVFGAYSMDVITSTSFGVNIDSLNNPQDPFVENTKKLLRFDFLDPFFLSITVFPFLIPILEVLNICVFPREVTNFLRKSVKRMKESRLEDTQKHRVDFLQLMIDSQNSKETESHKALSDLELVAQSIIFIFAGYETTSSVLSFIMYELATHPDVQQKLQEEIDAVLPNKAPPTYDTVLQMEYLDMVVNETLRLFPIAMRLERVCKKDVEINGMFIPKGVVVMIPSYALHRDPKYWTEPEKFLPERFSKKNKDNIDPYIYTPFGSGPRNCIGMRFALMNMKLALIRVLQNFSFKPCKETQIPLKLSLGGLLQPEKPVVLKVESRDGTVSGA
rat CYP2C11, Cyp2c11 (gene 29277), sequence (P08683 whole entry, looked up): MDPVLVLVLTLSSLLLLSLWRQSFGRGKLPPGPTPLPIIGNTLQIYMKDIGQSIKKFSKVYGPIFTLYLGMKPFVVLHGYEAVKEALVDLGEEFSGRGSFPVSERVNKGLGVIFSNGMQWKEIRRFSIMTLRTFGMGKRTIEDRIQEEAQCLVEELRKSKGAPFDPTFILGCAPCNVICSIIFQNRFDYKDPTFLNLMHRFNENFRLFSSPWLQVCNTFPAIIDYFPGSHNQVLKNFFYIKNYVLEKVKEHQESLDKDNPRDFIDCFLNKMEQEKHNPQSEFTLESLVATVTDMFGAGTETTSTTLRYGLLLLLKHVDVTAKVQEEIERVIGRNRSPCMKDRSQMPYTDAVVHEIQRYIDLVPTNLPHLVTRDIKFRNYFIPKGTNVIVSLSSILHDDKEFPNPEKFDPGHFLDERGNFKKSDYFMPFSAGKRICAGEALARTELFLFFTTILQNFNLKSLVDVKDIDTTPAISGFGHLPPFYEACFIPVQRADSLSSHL
human AMP-activated Protein Kinase, alpha 1 (AMPKa1), PRKAA1 (gene 5562), sequence (Q13131 whole entry, looked up): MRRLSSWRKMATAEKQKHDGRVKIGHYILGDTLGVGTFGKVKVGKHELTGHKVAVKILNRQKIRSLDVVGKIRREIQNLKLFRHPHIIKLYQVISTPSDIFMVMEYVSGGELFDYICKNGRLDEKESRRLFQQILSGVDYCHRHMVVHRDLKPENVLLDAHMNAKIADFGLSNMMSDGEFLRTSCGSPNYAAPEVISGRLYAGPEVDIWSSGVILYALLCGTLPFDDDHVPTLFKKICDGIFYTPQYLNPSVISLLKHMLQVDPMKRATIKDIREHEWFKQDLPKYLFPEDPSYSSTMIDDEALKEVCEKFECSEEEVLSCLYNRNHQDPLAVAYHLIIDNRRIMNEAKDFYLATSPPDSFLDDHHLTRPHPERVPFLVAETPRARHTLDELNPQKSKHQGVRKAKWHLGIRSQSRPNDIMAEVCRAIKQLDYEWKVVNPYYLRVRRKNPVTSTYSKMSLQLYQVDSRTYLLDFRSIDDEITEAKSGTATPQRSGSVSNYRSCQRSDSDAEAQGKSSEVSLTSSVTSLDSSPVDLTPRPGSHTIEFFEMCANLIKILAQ
human Acetylcholinesterase (AChE), ACHE (gene 43), sequence (P22303 whole entry, looked up): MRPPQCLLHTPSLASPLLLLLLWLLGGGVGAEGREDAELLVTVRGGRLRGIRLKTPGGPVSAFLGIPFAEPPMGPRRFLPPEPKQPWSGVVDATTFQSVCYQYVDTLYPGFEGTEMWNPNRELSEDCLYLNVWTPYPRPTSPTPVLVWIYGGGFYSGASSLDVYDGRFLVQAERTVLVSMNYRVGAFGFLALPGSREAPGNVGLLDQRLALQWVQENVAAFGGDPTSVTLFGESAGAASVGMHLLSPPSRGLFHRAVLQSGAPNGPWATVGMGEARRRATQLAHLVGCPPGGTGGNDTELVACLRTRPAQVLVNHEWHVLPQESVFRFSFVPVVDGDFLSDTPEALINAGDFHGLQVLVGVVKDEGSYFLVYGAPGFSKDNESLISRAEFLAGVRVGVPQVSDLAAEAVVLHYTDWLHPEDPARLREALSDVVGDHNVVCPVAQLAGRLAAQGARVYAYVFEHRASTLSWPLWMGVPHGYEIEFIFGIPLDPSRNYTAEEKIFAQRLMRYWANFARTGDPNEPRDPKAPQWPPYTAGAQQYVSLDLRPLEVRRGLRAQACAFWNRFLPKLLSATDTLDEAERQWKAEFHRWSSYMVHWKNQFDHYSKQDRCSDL
human AKT serine/threonine Kinase 1 (AKT1), AKT1 (gene 207), sequence (P31749 whole entry, looked up): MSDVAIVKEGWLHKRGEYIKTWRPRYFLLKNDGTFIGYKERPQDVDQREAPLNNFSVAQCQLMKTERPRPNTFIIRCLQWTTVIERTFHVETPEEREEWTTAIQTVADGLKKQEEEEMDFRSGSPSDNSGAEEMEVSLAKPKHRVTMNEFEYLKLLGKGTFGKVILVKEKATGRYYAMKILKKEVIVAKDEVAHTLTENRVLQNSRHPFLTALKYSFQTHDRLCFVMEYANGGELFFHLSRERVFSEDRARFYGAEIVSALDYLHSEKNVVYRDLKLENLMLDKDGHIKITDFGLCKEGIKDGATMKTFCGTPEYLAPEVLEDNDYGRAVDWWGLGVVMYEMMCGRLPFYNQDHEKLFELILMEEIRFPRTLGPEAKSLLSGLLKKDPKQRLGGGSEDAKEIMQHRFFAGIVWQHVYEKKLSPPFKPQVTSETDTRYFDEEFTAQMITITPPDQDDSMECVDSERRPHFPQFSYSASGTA
human CYP2D6, CYP2D6 (gene 1565), sequence (P10635 whole entry, looked up): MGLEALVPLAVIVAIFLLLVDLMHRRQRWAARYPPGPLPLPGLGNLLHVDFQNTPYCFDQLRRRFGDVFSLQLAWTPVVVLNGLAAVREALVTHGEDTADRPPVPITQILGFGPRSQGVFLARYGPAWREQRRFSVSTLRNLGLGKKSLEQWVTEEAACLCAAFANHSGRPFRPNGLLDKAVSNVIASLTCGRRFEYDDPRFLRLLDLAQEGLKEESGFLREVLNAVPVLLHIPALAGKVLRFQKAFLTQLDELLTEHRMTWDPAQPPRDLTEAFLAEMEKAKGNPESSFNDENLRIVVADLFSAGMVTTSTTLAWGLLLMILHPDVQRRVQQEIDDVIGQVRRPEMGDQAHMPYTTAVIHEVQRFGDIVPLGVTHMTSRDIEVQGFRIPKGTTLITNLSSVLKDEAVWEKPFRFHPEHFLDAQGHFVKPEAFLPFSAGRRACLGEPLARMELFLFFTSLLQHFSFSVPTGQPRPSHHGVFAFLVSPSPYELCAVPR
human Acid Phosphatase 1 (ACP1), ACP1 (gene 52), sequence (P24666 whole entry, looked up): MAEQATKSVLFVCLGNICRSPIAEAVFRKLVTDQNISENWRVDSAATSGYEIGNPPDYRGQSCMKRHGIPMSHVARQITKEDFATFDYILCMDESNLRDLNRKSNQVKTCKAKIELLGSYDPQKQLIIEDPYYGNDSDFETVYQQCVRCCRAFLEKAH
human Caspase 5 (CASP5), CASP5 (gene 838), sequence (P51878 whole entry, looked up): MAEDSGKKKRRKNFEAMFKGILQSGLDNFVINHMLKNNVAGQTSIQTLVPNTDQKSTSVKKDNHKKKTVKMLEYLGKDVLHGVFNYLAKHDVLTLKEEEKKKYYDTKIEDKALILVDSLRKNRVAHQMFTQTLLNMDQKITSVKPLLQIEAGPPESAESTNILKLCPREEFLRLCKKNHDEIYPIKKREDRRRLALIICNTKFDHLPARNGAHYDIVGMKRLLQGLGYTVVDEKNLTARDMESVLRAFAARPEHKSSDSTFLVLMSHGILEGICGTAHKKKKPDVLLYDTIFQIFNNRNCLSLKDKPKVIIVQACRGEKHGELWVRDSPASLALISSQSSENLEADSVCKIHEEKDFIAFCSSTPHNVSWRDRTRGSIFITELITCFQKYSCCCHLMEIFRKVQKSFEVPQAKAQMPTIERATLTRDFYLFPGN
human CYP1A2, CYP1A2 (gene 1544), sequence (P05177 whole entry, looked up): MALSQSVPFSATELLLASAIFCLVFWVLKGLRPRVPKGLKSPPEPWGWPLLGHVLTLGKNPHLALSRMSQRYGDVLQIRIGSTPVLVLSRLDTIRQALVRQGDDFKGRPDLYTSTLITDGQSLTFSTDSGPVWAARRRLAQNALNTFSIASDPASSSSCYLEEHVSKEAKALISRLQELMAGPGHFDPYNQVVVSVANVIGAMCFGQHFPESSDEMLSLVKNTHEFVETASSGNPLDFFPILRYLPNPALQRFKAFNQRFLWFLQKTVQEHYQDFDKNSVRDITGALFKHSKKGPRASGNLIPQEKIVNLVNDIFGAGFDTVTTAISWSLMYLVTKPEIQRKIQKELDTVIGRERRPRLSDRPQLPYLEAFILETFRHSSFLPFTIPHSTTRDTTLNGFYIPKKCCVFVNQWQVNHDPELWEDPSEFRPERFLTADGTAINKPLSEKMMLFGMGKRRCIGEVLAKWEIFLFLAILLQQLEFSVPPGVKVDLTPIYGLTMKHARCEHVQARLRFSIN

For orientation: AC50 means the concentration giving half of the maximal activity seen. On to `CCC(C)c1cc([N+](=O)[O-])cc([N+](=O)[O-])c1O` (stereo unspecified), for which the AC50 in assay [1] is 15.2 µM (active).
Take `CCOC(=O)C(O)(c1ccc(Cl)cc1)c1ccc(Cl)cc1`: the AC50 in assay [1] is 0.596 µM (active).
`CCNc1nc(NC(C)C)nc(SC)n1`: the half-maximal activity concentration (AC50) is 4.92 µM (active) in assay [2], 4.91 µM (active) in [1] and 6.58 µM (active) in assay [4]. Further, the outcome in [3] and in assay [5] was inactive.
`CCCCCCCCOC(=O)c1ccccc1C(=O)OCCCCCCCC`: the outcome in [6] was inactive.
On to `CC1=C2C[C@H]3[C@@H](CC=C4C[C@@H](O)CC[C@@]43C)[C@@H]2CC[C@]12O[C@@H]1C[C@H](C)CN[C@H]1[C@H]2C`, for which the outcome in assay [7] and in [8] was inactive.
`C[C@]12CCC(=O)C=C1CC[C@@H]1[C@@H]2CC[C@@]2(C)[C@H]1CC[C@]2(C)O`: the AC50 was 9.15 µM (active) in assay [1]; 5.45 µM (active) in assay [9]; 3.82 µM (active) and 2.41 µM (active) and 2.57 µM (active) in assay [10].
For the compound `CCC(C)(c1ccc(O)cc1)c1ccc(O)cc1`, the values for the AC50 in assay [11] and in assay [1] were 6.47 µM (active) and 4.4 µM (active), respectively. Further, the compound was called inactive in assay [12].
Consider `Cc1ccccc1CO[C@@H]1C[C@@]2(C(C)C)CC[C@]1(C)O2`, for which, in [5], the outcome was inactive.
For `COc1ccc(O)c(C(C)(C)C)c1`, the AC50 in assay [11] is 10 µM (active); in [1], 12.1 µM (active).
For the compound `CO/C=C(/C(=O)OC)c1ccccc1COc1cccc(C(F)(F)F)n1`, the compound was classed as inactive in assay [13]. Besides, the AC50 in [11] is 6.85 µM (active); in assay [1], 1 µM (active).
Regarding `CCC(C)(CC)c1cc(NC(=O)c2c(OC)cccc2OC)on1`, the compound was classed as inactive in assay [14] and in [16]. In addition, the AC50 in [11] is 2.79 µM (active); in assay [1], 5.05 µM (active); in assay [15], 0.981 µM (active).
For `O=S(=O)(O)C(F)(F)C(F)(F)C(F)(F)C(F)(F)C(F)(F)C(F)(F)F`, the values for the AC50 in [2] and in [11] were 9.34 µM (active) and 0.0791 µM (active), respectively. In addition, in assay [7], the compound was called inactive.
Take `O=C(O)C(F)(F)C(F)(F)C(F)(F)C(F)(F)C(F)(F)F`: the outcome in [7] was inactive.
Take `CC(C)(c1ccccc1)c1ccc(O)cc1`: the compound was called inactive in assay [13] and in [12]. For the same compound, in assay [11], the AC50 is 10 µM (active).
With `Cc1cccc(C)c1N`, the result in assay [12] was inactive.
In the case of `O=C(O)C(F)(F)C(F)(F)C(F)(F)C(F)(F)C(F)(F)C(F)(F)C(F)(F)C(F)(F)F`, the half-maximal activity concentration (AC50) in [11] is 0.643 µM (active); in assay [7], 36.7 µM (active); in assay [16], 12.8 µM (active). For the same compound, in assay [8], the result was inactive.
Turning to `Nc1ccc(-c2ccc(N)cc2)cc1`, the AC50 in assay [11] is 10 µM (active); in assay [1], 8.09 µM (active). Moreover, the call in assay [17] was inactive.
With `Oc1ccc(C(c2ccc(O)cc2)(C(F)(F)F)C(F)(F)F)cc1`, the AC50 in assay [11] was 0.406 µM (active); in assay [12], 7.65 µM (active); in assay [18] it was 3.97 µM (active); in assay [1], 0.145 µM (active); in assay [7], 13.5 µM (active). Besides, the outcome in assay [6] was inactive.
On to `Cc1cc2c3c(c1)C(c1ccccc1)=N[C@@H](NC(=O)c1ccncc1)C(=O)N3CC2`, for which, in assay [12], the result was inactive.
As to `CC(c1ccc(O)cc1)(c1ccc(O)cc1)c1ccc(O)cc1`, in assay [1], the concentration at half-maximal activity (AC50) was 1.73 µM (active).
As to `CCCN(CCC)N=O`, the compound was classed as inactive in [7].
